Wnt bcat act: Wnt/beta-catenin pathway activation. Wnt/beta-catenin reporter cell assay, activator, plate reader. activation, % at 9.35 µM. 300,000 tested, 1.2% active. AID 743398; in the data active means activation above about 30%, passing the limit was not always enough; inconclusive means no clear call, values can overlap the other calls;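 further: 0% = neutral control wells and 100% = positive control wells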
esBAF inh: SWI/SNF esBAF complex inhibition. mouse ES cells, Bmi1-luciferase knock-in reporter, 24 h; 100% = twice the neutral-well signal. reporter increase, % at 12.5 µM. 350,000 tested, 2% active. AID 602393; in the data active means activation above about 40%; inconclusive means no clear call, values can overlap the other calls;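 further: 0% = median of the plate's neutral control wells and 100% = double that signal; a rise in the Bmi1 reporter signal indicates esBAF inhibition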
A3G deaminase: inhibitors of human APOBEC3G DNA deaminase; inhibition, % at 20 µM; Q9HC16; 330,000 tested, 0.28% active; recombinant A3G, ssDNA deamination FAM/TAMRA fluorescence;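 active means inhibition of at least 40% at 20 µM, with no more than 30% in the related APOBEC3A deaminase screen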;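 further: plate controls were DMSO wells with A3G for no effect and wells lacking A3G enzyme for full effect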
Target sequence (Q9HC16 whole entry, looked up): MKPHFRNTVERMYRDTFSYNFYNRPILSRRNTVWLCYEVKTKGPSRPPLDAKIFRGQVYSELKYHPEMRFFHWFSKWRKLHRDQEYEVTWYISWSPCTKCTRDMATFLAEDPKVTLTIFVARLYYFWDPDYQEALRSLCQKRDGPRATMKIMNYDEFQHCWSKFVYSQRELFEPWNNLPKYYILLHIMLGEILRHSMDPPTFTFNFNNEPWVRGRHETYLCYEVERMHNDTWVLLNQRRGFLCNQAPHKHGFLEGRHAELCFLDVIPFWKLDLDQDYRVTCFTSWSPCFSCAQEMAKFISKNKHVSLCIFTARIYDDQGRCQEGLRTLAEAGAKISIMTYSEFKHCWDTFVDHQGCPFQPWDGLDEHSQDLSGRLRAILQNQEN
APOBEC3A inh: blocks human APOBEC3A ssDNA deamination. recombinant A3A, FAM/TAMRA ssDNA deamination fluorescence. inhibition, % at 20 µM. 330,000 tested, 0.41% active. P31941. AID 493011;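 active means at least 40% inhibition at 20 µM here, with at most 30% in a related deaminase screen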;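 further: plate controls were A3A with DMSO for no effect and wells lacking A3A enzyme for full effect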
Target sequence (P31941 whole entry, looked up): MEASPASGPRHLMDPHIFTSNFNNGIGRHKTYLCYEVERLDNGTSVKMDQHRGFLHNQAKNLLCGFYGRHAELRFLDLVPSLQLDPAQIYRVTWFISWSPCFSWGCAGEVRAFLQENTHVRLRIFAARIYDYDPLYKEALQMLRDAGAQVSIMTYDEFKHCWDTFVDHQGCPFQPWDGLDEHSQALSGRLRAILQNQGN
PHOSPHO1 block: blocks human PHOSPHO1 phosphatase activity; Q8TCT1; recombinant PHOSPHO1, absorbance phosphatase assay; inhibition, % at 13.3 µM; 290,000 tested, 1.1% active; AID 1565; in the data active means inhibition above about 60%
MITF TRPM1 HTS: activators of MITF-driven TRPM1 promoter activity in SK-MEL-5 cells | SK-MEL-5 TRPM1-promoter luciferase, 24 h; % of positive control, neutral wells = 0 | AID 588334 | 300,000 tested, 0.75% active | activation, % at 12.5 µM;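 active means mean activation of at least 80% with every replicate also reaching 80%; inconclusive means mean reaches 80% but some replicate falls short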;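 further: 0% = neutral control wells and 100% = parthenolide positive control wells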
Numbers without * were called inactive; ? = inconclusive; . = not tested or not shown. Only some compounds are listed: those with a hit (about 3.6% of all), similar ones and a draw of the others.

SMILES	Wnt bcat act	esBAF inh	A3G deaminase	APOBEC3A inh	PHOSPHO1 block	MITF TRPM1 HTS
Cc1noc(C)c1NC(=O)NCC[C@H]1CC[C@H](NC(=O)Cc2cccnc2)[C@@H](CO)O1	.	3	.	.	.	.
O=[N+]([O-])c1ccc2oc(/C=C/c3ccc(O)cc3)nc2c1	11	42*	.	.	.	.
Cc1cccc(N2CCN(C(=O)Cn3nc(C)n4cccc4c3=O)CC2C)c1 (stereo not given)	-2	-4	-10	-1	-9	11
COc1ccc(C/C(N)=N/OC(=O)c2cccs2)cc1	1	.	-7	-4	-4	6
COc1ccc(C2=NN(c3ccccc3)C(c3ccc(OC)c(OC)c3)C2)cc1 (stereo not given)	5	47*	-7	-5	34	84*
O=C(N/N=C/c1ccncc1)c1ccccc1	.	22	-5	-2	18	1
CN1c2ccc(-c3ccc(F)cc3)cc2[C@H]2[C@H](CCN2C(=O)Nc2ccc(F)cc2)[C@H]1CO	.	-1	.	.	.	.
CCN(CC)c1ccc(C(=O)Nc2ccccc2)cc1[N+](=O)[O-]	13	.	-5	-1	25	87*
Nc1ccc(-c2cnc3ccccc3n2)cc1	?	-64	-3	-2	.	.
CCCOc1ccc2c(C)c(CC(=O)OC)c(=O)oc2c1	.	68*	-6	-4	19	125*
CN(C(=O)CSc1ncnc2ccccc12)C1CCCCC1	24	86*	-8	0	.	104*
COc1cc(NC(=O)c2ccc3c(=O)n(Cc4ccco4)c(=S)[nH]c3c2)cc(OC)c1OC	.	-3	-4	-2	76*	5
O=C(C[C@H]1CC[C@H]2[C@@H](COC[C@@H](O)CN2C(=O)c2ccc(F)cc2)O1)NCCCN1CCOCC1	.	4	.	.	.	.
COc1cc(/C=N/n2c(-c3cc(C)[nH]n3)n[nH]c2=S)ccc1O	24	.	35	-6	-65	-6
O=C(OCCc1cc2ccccc2c(=O)o1)c1cccs1	0	75*	-6	-2	.	93*
O=C(Nc1sc2c(c1C(=O)O)CCC2)c1cccs1	.	46*	18	0	-11	-1
Cc1cccc2sc(NC(=O)c3ccc(Cl)s3)nc12	-2	?	-5	-3	-11	21
Cn1c(SCC(=O)c2ccccc2)nnc1-c1cnccn1	29	48*	-5	1	83*	46
COc1ccc(NC(=S)NC(=O)c2ccc3c(c2)OCCO3)cc1	-4	54*	-4	-3	.	70
COC(=O)C1C(=O)OC(C)(C)C1C(C)C(=O)c1ccc(C)cc1C (stereo not given)	-1	.	-3	0	60*	8
C=CCc1ccc(OCCn2cccc2C=O)c(OC)c1	.	.	-7	-2	0	93*
O=C(N/N=C/c1ccc(Br)s1)c1cccs1	27	.	-6	-1	-19	.
CC(=O)Nc1ccc(NC(=O)c2sc3nc4n(c(=O)c3c2C)CCCCC4)cc1	3	.	-4	-2	12	-8
CCCN(CCC)CCCNS(=O)(=O)c1ccc2c(c1)oc(=O)n2C	-2	9	-9	3	62*	-19
O=C(c1ccc2c(c1)C(=O)NC2=O)c1ccc2c(c1)C(=O)NC2=O	-1	.	.	.	.	.
SMILES	Wnt bcat act	esBAF inh	A3G deaminase	APOBEC3A inh	PHOSPHO1 block	MITF TRPM1 HTS
COc1ccc(N(CC(=O)NCCSCc2ccco2)S(=O)(=O)c2ccccc2)cc1	3	.	-3	-1	35	-7
COC(=O)c1ccc(NC(=O)NC2CCCCC2)cc1	.	.	-4	1	8	57
O=C(CSc1nc2cc(Cl)ccc2s1)c1cc2ccccc2o1	-2	0	-6	-1	102*	0
COc1ccc(C(=O)COC(=O)c2ccco2)cc1	.	49*	-6	-5	-33	65
CO[C@H]1CN(C)C(=O)c2cc(NC(=O)C3CC3)ccc2OC[C@@H](C)N(CC2CC2)C[C@H]1C	.	3	.	.	.	.
Cc1ccc(S(=O)(=O)N(C)C[C@@H]2OCCCC[C@H](C)Oc3ccc(NC(=O)Nc4ccc5c(c4)OCO5)cc3C(=O)N([C@H](C)CO)C[C@H]2C)cc1	.	3	.	.	.	.
CCCNC(=O)Nc1ccc2c(c1)C(=O)N(C)C[C@@H](OC)[C@@H](C)CN(C(=O)C1CC1)[C@@H](C)CO2	.	-1	.	.	.	.
N#C/C(=C\c1ccc2c(c1)OCCO2)C(=O)Nc1ccc(C(=O)O)cc1	15	61*	-9	-3	24	23
Cc1ccccc1C(=O)Nc1ccc(O)c2c(=O)cc(-c3ccccc3Cl)oc12	0	-12	-4	3	18	2
Cn1c(CNc2ccccc2O)nc2ccccc21	-9	48*	-9	0	-2	-6
O=C(Nc1nc2ccsc2c(=O)s1)c1ccc(F)cc1	-3	.	12	12	3	.
S=c1[nH]nc(-c2cccc(Br)c2)o1	3	-9	0	-5	27	-1
CC(C)NC(=O)N(C)C[C@H]1Oc2ncc(C#CCc3ccccc3)cc2C(=O)N([C@@H](C)CO)C[C@@H]1C	.	2	.	.	.	.
O=C(/C=C/c1ccco1)NCCc1ccccc1	55*	52*	-2	4	3	63
Cn1cccc1C(=O)C(=O)Nc1ccc(F)c(F)c1	-1	46*	-8	-4	16	103*
CCCNC(=O)N(C)C[C@@H]1Oc2cc(C3=CCCCC3)ccc2S(=O)(=O)N([C@@H](C)CO)C[C@@H]1C	.	1	.	.	.	.
Cc1sc2ncnc(Nc3ccc(O)cc3)c2c1C	38*	3	-5	-6	1	4
N/C(=N\NC(=O)Nc1ccccc1)c1ccccn1	36*	.	-4	-5	-54	.
COc1cccc(-c2cc(C(=O)N3CCN(c4ncccn4)CC3)c3ccccc3n2)c1	.	28	3	8	-13	23
Cc1nc(NC(=S)NC(=O)c2cccs2)sc1C(=O)N(C)C	1	6	-10	2	53	13
Cc1ccc(C)c(CNC(=O)Nc2ccccc2)c1	3	51*	-4	-1	23	86*
COc1cccc(-c2cnc(C(O)c3ccc(F)cc3)[nH]2)c1 (stereo not given)	2	56*	.	.	.	.
O=C(N/N=C/c1ccsc1)c1ccc2c(c1)OCO2	14	49*	-6	1	.	86*
Cc1occc1C(=O)NNC(=O)c1ccccc1F	37*	.	-9	-3	7	26
Cc1ccc(S(=O)(=O)Nc2c(O)ccc3ccccc23)cc1	.	.	5	0	.	.
O=C(Nn1c(O)c(C=C2N=c3ccccc3=N2)sc1=S)c1ccccc1Cl	2	9	-1	0	79*	-5
Cc1c(-n2c(-c3ccccc3)nc3ccccc3c2=O)c(=O)n(-c2ccccc2)n1C	11	.	-8	-8	60*	-11
O=C(Nc1ccccc1)OCCCCOC(=O)Nc1ccccc1	0	-2	.	.	.	-9
